Assay results: PubChem BioAssay (NCI)
About 83,000 compounds went through this panel and 20% of them were active in at least one assay; those are over-represented in the sample as a whole.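 Cell lines were cultured in 96-well plates, exposed to a single compound concentration, and assessed for percent growth 48 hours later.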 Unmarked numbers belong to inactive results. Activity calls are given as the source filed them. The calls were made as follows: active = growth percent below 10; inactive = the rest.

Key:
Test in all cases: NCI-60 one-dose screen, 48 h (100 = growth as untreated, 0 = no growth, -100 = all killed)
Conditions in all cases: 10 µM unless noted
DU-145 prostate = tested on: DU-145 prostate
K-562 leukemia = tested on: K-562 leukemia
MALME-3M melanoma = tested on: MALME-3M melanoma
MDA-MB-231 breast = tested on: MDA-MB-231 breast
RXF 393 renal = tested on: RXF 393 renal
SF-268 CNS = tested on: SF-268 CNS
SF-295 CNS = tested on: SF-295 CNS
SF-539 CNS = tested on: SF-539 CNS
UACC-257 melanoma = tested on: UACC-257 melanoma
M14 melanoma = tested on: M14 melanoma
HCT-15 colon = tested on: HCT-15 colon
HT29 colon = tested on: HT29 colon
SNB-75 CNS = tested on: SNB-75 CNS
SNB-19 CNS = tested on: SNB-19 CNS
U251 CNS = tested on: U251 CNS
PC-3 prostate = tested on: PC-3 prostate
SK-MEL-5 melanoma = tested on: SK-MEL-5 melanoma
UACC-62 melanoma = tested on: UACC-62 melanoma
LOX IMVI melanoma = tested on: LOX IMVI melanoma
SK-MEL-28 melanoma = tested on: SK-MEL-28 melanoma

Row | Structure (SMILES) | growth (DU-145 prostate) | growth (K-562 leukemia) | growth (MALME-3M melanoma) | growth (MDA-MB-231 breast) | growth (RXF 393 renal) | growth (SF-268 CNS) | growth (SF-295 CNS) | growth (SF-539 CNS) | growth (UACC-257 melanoma) | growth (M14 melanoma) | growth (HCT-15 colon) | growth (HT29 colon) | growth (SNB-75 CNS) | growth (SNB-19 CNS) | growth (U251 CNS) | growth (PC-3 prostate) | growth (SK-MEL-5 melanoma) | growth (UACC-62 melanoma) | growth (LOX IMVI melanoma) | growth (SK-MEL-28 melanoma)
1 | O=C1CC(N2C(=O)/C(=C/C(Cl)=C\c3ccc([N+](=O)[O-])cc3)SC2=S)C(=O)N1c1ccc(O)cc1 (stereo not given) | 0.996% (active) | 6.6% (active) | -39% (active) | -10.3% (active) | -70.5% (active) | 5.72% (active) | -37.2% (active) | -28.8% (active) | -5.88% (active) | -7.42% (active) | -38.2% (active) | -16.7% (active) | 14.9% | -9.69% (active) | -39.5% (active) | 5.02% (active) | -39.1% (active) | -63.2% (active) | -83.7% (active) | -34% (active)
2 | c1ccc2c(c1)nc(CN1CCOCC1)n1cc(N3CCCC3)nc21 | 106% | 67.8% | 96.9% | 104% | 95% | 110% | 112% | 91.5% | 99.1% | 107% | 97.3% | 111% | 89.7% | 102% | 102% | 82.1% | 98% | 100% | 102% | 118%
3 | Cn1ccc2c(c1=O)C(=O)c1nccc3c1c-2nc1ccccc13 | -88.3% (active) | -46.6% (active) | 89.3% | -85.5% (active) | 40.8% | -69.2% (active) | -66% (active) | -28.9% (active) | 108% | 82.9% | -61.4% (active) | -76.7% (active) | 60.2% | -74.4% (active) | -92.9% (active) | -44.8% (active) | 95% | 91.7% | -98.4% (active) | 106%
4 | COc1ccc(/C=N/C2=C(C#N)C(c3ccc(OC)cc3)c3ccc4ccccc4c3O2)cc1 (stereo not given) | 97.7% | 23.4% | 74.2% | 53.5% | 84.8% | 77.2% | 88.6% | 79.5% | 92.1% | 69.7% | 44.3% | 123% | 45.5% | 80% | 84.5% | 70% | 70.4% | 57.8% | 72.6% | 79.7%
5 | O=C(NC(CSSCC(NC(=O)c1ccccc1)C(=O)O)C(=O)O)c1ccccc1 (stereo not given) | 114% | 96% | 109% | 110% | 116% | 99.4% | 106% | 102% | 102% | 98.9% | 99.8% | 103% | 102% | 107% | 104% | 95.8% | 108% | 99.6% | 95.7% | 118%
6 | CC1=C(SCCC(=O)OC(C[Se]C2=C(C)C(=O)c3ccccc3C2=O)C(=O)NCCCCCC(=O)OCc2ccccc2)C(=O)c2ccccc2C1=O (stereo not given) | 39.1% | 21.6% | 45.6% | 59% | 57.8% | 48.8% | -7.98% (active) | 9.31% (active) | 45.4% | -1.57% (active) | 56.5% | 25.9% | 55.5% | 38.6% | 22.9% | 11.4% | 8.74% (active) | 65.2% | 39.7% | 53.6%
7 | COc1cc2c(cc1-c1c(C)noc1C)ncc1nc(C3CCC(F)(F)CC3)n(C3CCC(OC(F)F)CC3)c12 (stereo not given) | 73.3% | 41.5% | 48.2% | 37.8% | 75.5% | 72.7% | 68.1% | 61.8% | 38.8% | 55.1% | 36.1% | 31.6% | 15.1% | 67.2% | 77.7% | 41.8% | 43.7% | 32% | 35.2% | 66.6%
8 | CN(C)c1ccc(-c2ccc3[nH]c(=O)nc(-c4ccccc4)c3c2)cn1 | 65.1% | 7.91% (active) | 51.2% | 44.6% | 64.5% | 55.5% | 39.5% | 28.3% | 80.8% | 13.7% | 28.1% | 14.1% | 27.9% | 50.4% | 38.1% | 47.2% | 39.6% | 48.5% | 38.5% | 55.8%
9 | COc1ccccc1N1C(=O)/C(=C/C2=Cc3ccccc3OC2)SC1=S | 100% | 75% | 92.9% | 88.1% | 103% | 109% | 91.5% | 103% | 100% | 98.2% | 65.3% | 99.6% | 97.8% | 91.1% | 95.7% | 77.1% | 97.7% | 86% | 105% | 92.8%
10 | Cc1ccc(S(=O)(=O)n2cc(CNc3ccc(N4CCOCC4=O)cc3)c3ccccc32)cc1 | 67.6% | 82.4% | 62.9% | 87.8% | -8.02% (active) | 89.4% | 88.7% | 96.8% | 86.6% | 93.3% | 74.7% | 89.1% | 73.4% | 97.7% | 95.1% | 89.6% | 93% | 78.2% | 87.2% | 101%
11 | CC(=O)N1N=C(c2ccc(Nc3nc(Nc4ccc(F)cc4)nc(Nc4ccc(F)cc4)n3)cc2)CC1c1cccc([N+](=O)[O-])c1 (stereo not given) | 106% | 76.7% | 91.3% | 84.6% | 81.4% | 103% | 482% | 92.9% | 115% | 94.1% | 91.7% | 48.5% | 21.8% | 92.5% | 86.7% | 70.9% | 78.8% | 92.6% | 87.9% | 74.4%
12 | COc1cc(C(=O)/C=C/c2c(C(F)(F)F)nc3sccn23)cc(OC)c1OC | 10.7% | -16.1% (active) | 78.6% | 29.1% | -55.7% (active) | 16.1% | -2.07% (active) | -59.1% (active) | 13.4% | -39.2% (active) | -62.2% (active) | -11.8% (active) | 29.8% | 20.7% | 4.46% (active) | 16.4% | 5.95% (active) | -13.8% (active) | -57.9% (active) | -18.4% (active)
13 | C[n+]1cc2cc(C(N)=O)[nH]c3c(=N)c(Cl)c(N)c1c23 | 69.7% | 53% | 99.1% | 53.7% | 73.8% | 64.8% | 74.1% | 90.6% | 45.5% | 59.9% | 42.1% | 35.3% | 86.3% | 75.1% | 62.2% | 48.4% | 79.2% | 78% | 64.2% | 109%
14 | CCCCc1ccc(Nc2ccc(Nc3ccc(CCCC)cc3S(=O)(=O)O)c3c2C(=O)c2ccccc2C3=O)c(S(=O)(=O)O)c1 | 107% | 114% | 110% | 83.1% | 95% | 99.7% | 101% | 96.5% | 88.3% | 101% | 104% | 113% | 89.9% | 104% | 103% | 39.1% | 91.9% | 84.5% | 86.4% | 108%
15 | COc1ccc(-c2nc3sccn3c2-c2cc(-c3cc(OC)c(OC)c(OC)c3)on2)cc1 | 93.3% | 47.4% | 105% | 80.9% | 110% | 98.2% | 109% | 73.7% | 141% | 91.7% | 96.9% | 86.1% | 77.4% | 87.5% | 107% | 58.9% | 68.7% | 89.1% | 90.5% | 127%
